Compound activity from PubChem BioAssay.
KinaseGlo FLuc: counter-screen: inhibitors of Kinase-Glo firefly luciferase. actives 0.28% (n = 200,000). Q27757. Potency, µM (doses to about 38.3 µM), for inactives: top-dose activity change, negative = inhibition, usual class: inhibitors. Kinase-Glo luciferase, ATP luminescence, 8 min; further: on the % scale 0 is the no-effect control and ±100 the full control effect; nearly all actives have a fitted effect of over 60% in size
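Inhibition of Kinase-Glo luciferase light generation was assessed at 10 uM ATP in pH 7.2 imidazole buffer, with luminescence measured after eight minutes at ambient temperature.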
Rab9 promoter act: Rab9 promoter activation; Huh7 Rab9 promoter-luciferase reporter, luminescence, 24 h; Potency, µM (highest dose often 9.22 µM), inactives show top-dose activation, negative = inhibition, usual class: activators; actives 2.8% (n = 320,000); further: % of control where 0% means no effect; nearly all actives have a fitted effect of over 60% in size
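Cells were plated at 1500 per well in reduced-serum medium with 10% FBS and left 2 h. Compound in DMSO was then added for 24 h at 37 °C. Reporter signal was read by luminescence after 10 min with luciferase detection reagent.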
ELG1 genotox: genotoxicity induction in ELG1-luciferase HEK293T cells | HEK293T ELG1-luciferase reporter, luminescence, 16 h | Potency, µM (highest dose often 46 µM), without a hit: at the top dose activity change, positive = activation, hits mostly activators | actives 1.3% (n = 330,000) | AID 504466; further: % of control where 0% means no effect; nearly all actives have a fitted effect of over 60% in size
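DMSO vehicle served as control against compound-treated ELG1-luciferase HEK293T cells; exposure lasted 16 hr at 37 °C and 5% CO2, followed by ONE-Glo luminescence detection after 30 min.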
SMN2 splice enh: enhancers of SMN2 splice variant expression. HEK293 SMN2-luciferase splicing reporter, luminescence, 30-36 h. Potency, µM (highest dose often 46.1 µM), for inactives: at the top dose activity change, positive = activation, hits mostly activators. actives 2.8% (n = 210,000). AID 1458; further: % of control where 0% means no effect; nearly all actives have a fitted effect of over 55% in size
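qHTS luciferase splicing reporter: luminescence rises when SMN2 exon 7 is included in transfected HEK293 cells. Compound exposure lasted 30-36 h at 37C, with 4.5 mM final sodium butyrate as control, followed by a ONE-Glo read.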
NPC1 promoter act: activators of NPC1 promoter. AID 485313. actives 2.4% (n = 320,000). Huh7 NPC1 promoter luciferase reporter, 24 h. Potency, µM (doses to about 9.22 µM), without a hit: top-dose activation, hits mostly activators; further: % of control where 0% means no effect; nearly all actives have a fitted effect of over 60% in size
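Readout is luciferase luminescence, reflecting NPC1 promoter activation in stably transfected Huh7 cells after 24 h compound exposure at 37 °C in reduced-serum medium with 10% FBS.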
FLuc modulator: inhibits or activates purified firefly luciferase, miR-21 counter-screen | Potency, µM (highest dose often 57.5 µM), for inactives: at the top dose activity change, negative = inhibition, most hits filed as inhibitors | purified FLuc, Km substrates, luminescence inhibition | P08659 | actives 6.9% (n = 360,000);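 further: plate controls were vehicle for no effect and reference inhibitor for full effect; nearly all actives have a fitted effect of over 55% in size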
Target sequence (P08659 whole entry, looked up): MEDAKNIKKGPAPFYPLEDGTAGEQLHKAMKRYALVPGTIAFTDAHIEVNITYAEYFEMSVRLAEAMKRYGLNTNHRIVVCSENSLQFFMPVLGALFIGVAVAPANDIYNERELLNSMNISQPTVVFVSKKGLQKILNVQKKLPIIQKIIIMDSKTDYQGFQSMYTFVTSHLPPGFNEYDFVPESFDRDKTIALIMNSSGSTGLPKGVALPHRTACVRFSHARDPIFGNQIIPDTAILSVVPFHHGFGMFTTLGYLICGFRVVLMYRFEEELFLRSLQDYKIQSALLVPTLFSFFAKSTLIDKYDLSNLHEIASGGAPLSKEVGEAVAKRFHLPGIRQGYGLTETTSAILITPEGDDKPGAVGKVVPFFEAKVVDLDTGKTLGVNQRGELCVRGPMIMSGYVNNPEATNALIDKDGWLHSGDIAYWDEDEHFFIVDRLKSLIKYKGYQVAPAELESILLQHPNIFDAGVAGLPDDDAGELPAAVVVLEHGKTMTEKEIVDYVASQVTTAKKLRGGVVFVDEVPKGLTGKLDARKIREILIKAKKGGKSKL
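Biochemical qHTS of compounds, final roughly 60 µM downward over six points, against 10 nM purified firefly luciferase using Km concentrations of substrates (10 uM D-luciferin, 10 uM ATP) in Tris acetate pH 7.5 buffer; luminescence output.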
Starred values were filed as active, the others as inactive; ? = inconclusive; / = no result shown; [ ] = another dose, or the depositor's remark. Compounds with a hit are over-represented: about 7.4% of the library has one in this group of screens. The call rests on the fitted dose curve; in most records, active means well fitted curve in the direction sought with a large enough effect; inconclusive means small, poorly fitted or top-dose-only effect, or another doubt; inactive means no such curve, though single readings can be large; an effect the other way counts as inactive or inconclusive. Potency means the concentration at half of the fitted maximal effect.

SMILES	KinaseGlo FLuc	Rab9 promoter act	ELG1 genotox	SMN2 splice enh	NPC1 promoter act	FLuc modulator
Cc1ccc(NC(=O)N2CCCC2)cc1Cl	-4%	28%	10%	16%	17%	-20%
O=C(O)C1CC(c2ccccc2)=Nc2ccccc2S1 (stereo not given)	/	?	?	/	?	17µM*
CCCC(=O)N1CCN(c2nc3ccccc3s2)CC1	/	1.1µM*	?	/	1.4µM*	7.6µM*
Cc1ccc(C(=O)N2CCN(c3ccc(NC(=S)NC(=O)c4cccs4)cc3)CC2)cc1	-1%	-23%	-10%	/	-12%	1%
CC(=O)c1cccc(NC(=O)Nc2nnc(N3CCCC3)s2)c1	/	/	/	/	/	-10%
Cc1ccc(Nc2nc(CSc3n[nH]c(N)n3)cs2)cc1	/	2.2µM*	?	/	1.1µM*	1.3µM*
O=C(CSc1nccn1-c1ccc(Cl)cc1)Nc1cccc2ccccc12	/	/	/	/	/	-14%
O=C(CCN1C(=O)/C(=C\c2cccs2)SC1=S)Nc1ccc(C(=O)O)cc1	/	-4%	12%	/	-2%	0%
O=C(Nc1ccccc1)c1ccc(CSc2ncccn2)cc1	?	1µM*	?	13µM*	1.1µM*	3.4µM*
COc1ccc(-c2cnnc(N/N=C/c3ccc(O)c(O)c3)n2)cc1	-8%	-9%	12%	?	-13%	2.7µM*
O=C(NC(=S)Nc1ccc2ncccc2c1)c1ccccc1	-1%	2.2µM*	?	?	2.8µM*	?
NC(=O)c1ccc(NC(=O)c2ccc(CN3CCOCC3)cc2)cc1	-4%	-1%	18%	22%	15%	-18%
O=C(NCc1ccccc1)c1nc2ccccc2s1	-2%	4%	5%	-12%	-2%	?
Brc1ccc(-c2nc(-c3cccnc3)no2)o1	-27%	2.8µM*	?	?	4µM*	17µM*
COCCNC(=O)c1cc(-c2cccnc2)nc2ccc(Br)cc12	1%	4%	0%	9%	0%	?
COc1ccccc1Nc1nnc(SCC(=O)N2CCCC2=O)s1	8%	-7%	17%	-26%	2%	9.5µM*
COc1ccc(C(=O)O/N=C2\CCS(=O)(=O)c3sccc32)cc1	4%	-4%	4%	/	-4%	1.9µM*
O=C(N/N=C/c1cc(Br)c(O)c(Br)c1O)c1ccc2c(c1)OCCO2	/	-36%	?	/	-31%	7.6µM*
FC(F)C(F)(F)C1=CC(c2cccs2)=NCCN1	-2%	0%	-2%	0.71µM*	-2%	7%
O=C(CSc1nc(-c2ccccc2)no1)N1CCCCC1	/	/	/	25%	/	24µM*
Cc1cc(C)n(CCc2nc(-c3ccc(-c4ccccc4)cc3)cs2)n1	1%	22%	?	-49%	24%	6.7µM*
Cc1cc(=O)n2[nH]c(-c3ccc(F)cc3)cc2n1	-2%	?	?	25%	?	17µM*
c1ccc(-c2nnc(CSc3nncs3)o2)cc1	0%	25%	23µM*	?	28%	?
Cc1cccc(-c2nc(CN3CCCC(C(=O)N4CCN(c5cc(Cl)ccc5C)CC4)C3)c(C)o2)c1 (stereo not given)	/	/	/	-44%	/	?
Cc1nnc(NC(=O)c2cccc(NC(=O)C(C)C)c2)s1	-2%	5%	4%	6%	4%	-16%
SMILES	KinaseGlo FLuc	Rab9 promoter act	ELG1 genotox	SMN2 splice enh	NPC1 promoter act	FLuc modulator
CNc1nc(N)c(C(=O)Nc2cc(C)on2)s1	-7%	?	13%	14µM*	?	?
CC(C)n1cnc2c(oc3ccccc32)c1=O	/	11%	14%	/	7%	17µM*
O=C(NC(=S)Nc1ccccc1N1CCCCC1)c1ccco1	0%	0%	-3%	-10%	-3%	-3%
COc1ccc(CCNC(=O)c2cnn(-c3ccc(F)cc3)c2C2CCN(C(=O)OC(C)(C)C)CC2)c(OC)c1	/	/	/	/	/	0%
O=C(Oc1ccccc1)N1CCC[C@@]2(CCN(c3ccccc3)C2)C1	0%	/	/	-21%	/	/
CCn1nc(C(=O)Nc2ccc3nc(C)sc3c2)c2ccccc2c1=O	-4%	1%	2%	4µM*	5%	?
Clc1ccc(OCCCCSc2ncccn2)cc1	1%	7%	-2%	-17%	-3%	?
Cc1ccc(N=Nc2c(C)[nH]n(C(N)=S)c2=O)cc1C	-2%	3.5µM*	?	10µM*	3.5µM*	3.8µM*
O=C(CCNC(=O)c1ccccc1Cl)Nc1nc2ccccc2s1	-6%	?	?	/	?	?
CCCCN1CC(c2nc3ccccc3n2CCCCOc2ccccc2C)CC1=O (stereo not given)	/	/	/	/	/	-1%
CCOc1ccccc1CNS(=O)(=O)c1ccc2c(c1)CCCN2C(C)=O	/	/	/	/	/	-2%
CC(=O)NCc1ccc(-c2csc(-c3cccs3)n2)cc1	/	2.2µM*	?	/	2µM*	5.4µM*
O=C(NCc1cn2ccccc2n1)c1ccc2c(c1)OCO2	5%	2%	1%	-7%	-3%	-1%
CC(=O)Nc1ccc(S(=O)(=O)N/N=C/c2ccc(C)s2)cc1	-3%	?	?	?	17%	11µM*
COc1ccc2cc(-c3nc4ccccc4n3C)c(=O)oc2c1	1%	1.3µM*	?	13µM*	2µM*	5.4µM*
COc1ccc2c(c1)CC(C(=O)NCCCN1CCN(c3ccc(F)cc3)CC1)CO2 (stereo not given)	/	/	/	/	/	-1%
O=S(=O)(Nc1ccc(-c2cn3cccnc3n2)cc1)c1ccccc1	-1%	-8%	1%	3%	0%	?
O=C(CCn1cnc2ccccc21)N/N=C/c1ccccc1O	0%	-35%	?	-53%	1%	8.5µM*
CCOC(=O)CNC(=O)O[C@H]1C(=O)c2cc(OC)ccc2O[C@@H]1c1ccc(OC)c(Br)c1	1%	/	/	3%	/	/
N#C/C(=C\c1ccccc1O)C(=O)Nc1cccnc1	/	1.6µM*	?	/	2.8µM*	3µM*
Cc1nn(-c2ccccc2)c(N)c1Sc1ccc([N+](=O)[O-])cc1	1%	2%	1%	-38%	9%	-5%
